# Bioassay records deposited in PubChem BioAssay by National Center for Advancing Translational Sciences (NCATS).
# In the library only some 11% were active in any assay of this set; here they are far more common.
# PI5P4Ka inh: qHTS for Inhibitors of phosphatidylinositol 5-phosphate 4-kinase (PI5P4K); AID 652105, 2013; PI5P4Kalpha enzyme, ADP-Glo luminescence, 60 min; stronger effect = lower value; max response, %; Phosphatidylinositol 5-phosphate 4-kinase type-2 alpha (Homo sapiens), P48426; 330,000 compounds, 1.2% hits; active means max response of -50% or lower; inconclusive means between -30% and -50%; inactive means -30% or higher; further: value at the top dose of about 77 µM
#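 Compounds were pin-transferred onto PI5P4Kalpha and substrate in HEPES pH 7.4 buffer with EGTA, CHAPS and 5% DMSO. ATP (5 microM final) started the reaction, which ran 60 minutes at room temperature before ADP-Glo detection.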
# G9a inh: qHTS Assay for Inhibitors of Histone Lysine Methyltransferase G9a. 350,000 compounds, 8.8% hits. Histone-lysine N-methyltransferase EHMT2 (Homo sapiens), Q96KQ7. AID 504332, 2011. Potency, µM (series often up to 102 µM), usual class: inhibitors. G9a H3K9 monomethylation, AlphaScreen, 2 h; further: nearly all actives have a fitted effect of over 75% in size
# Target sequence (Q96KQ7 913-1193 limits assumed): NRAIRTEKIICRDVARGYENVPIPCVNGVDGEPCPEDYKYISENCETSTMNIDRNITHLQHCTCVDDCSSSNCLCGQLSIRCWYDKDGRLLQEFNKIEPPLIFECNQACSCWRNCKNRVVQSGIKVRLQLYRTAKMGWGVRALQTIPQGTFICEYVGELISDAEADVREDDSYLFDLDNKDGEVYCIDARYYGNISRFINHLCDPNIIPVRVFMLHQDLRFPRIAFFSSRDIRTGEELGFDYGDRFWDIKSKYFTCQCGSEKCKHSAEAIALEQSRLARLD
#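 Step 1: enzyme (final 20 nM) with compound, 15 min RT. Step 2: substrate peptide 500 nM and SAM 20 uM, 2 h RT. Step 3: anti-H3K9me1 antibody and AlphaScreen beads, 10 min, then plate read.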
# HP1b chromo inh: HTS for Inhibitors of HP1-beta Chromodomain Interactions with Methylated Histone Tails; Chromobox protein homolog 1 (Homo sapiens), P83916; AlphaScreen HP1-beta / biotin-H3K9me3 peptide binding; Potency, µM (top dose mostly 114 µM), hits mostly inhibitors; 390,000 compounds, 0.56% hits; AID 540317, 2011; further: nearly all actives have a fitted effect of over 70% in size
# Target sequence (P83916 whole entry, looked up): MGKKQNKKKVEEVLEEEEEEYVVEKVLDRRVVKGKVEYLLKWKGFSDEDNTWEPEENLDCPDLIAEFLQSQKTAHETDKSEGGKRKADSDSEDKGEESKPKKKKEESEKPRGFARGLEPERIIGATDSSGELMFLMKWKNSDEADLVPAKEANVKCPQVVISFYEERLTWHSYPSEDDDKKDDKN
#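 HP1-beta protein (50 nM final) preincubated 30 min at room temperature with biotinylated H3(1-18)K9me3 peptide (50 nM) in PBS pH 7.4, 0.01% Tween-20, then compound added for 30 min. AlphaScreen streptavidin donor/nickel chelate acceptor beads (10 ug/mL final), 30 min dark, luminescence read.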
# L3MBTL1 block: qHTS Assay for the Inhibitors of L3MBTL1. Lethal(3)malignant brain tumor-like protein 1 (Homo sapiens), Q9Y468. AlphaScreen L3MBTL1–H3K9me1 peptide binding. Potency, µM (series often up to 57.1 µM), most hits filed as inhibitors. 230,000 compounds, 0.66% hits. AID 485360, 2010; further: nearly all actives have a fitted effect of over 60% in size
#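 L3MBTL1 (50 nM) pre-complexed 30 min with biotinylated H3(1-15)K9me1 peptide (75 nM), then compounds added for 30 min at room temperature; AlphaScreen streptavidin donor/nickel chelate acceptor beads (10 ug/mL final) read after 30 min dark incubation.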
# BAZ2B inh: qHTS Assay for Inhibitors of BAZ2B | Bromodomain adjacent to zinc finger domain protein 2B (Homo sapiens), Q9UIF8 | AlphaScreen BAZ2B-H3K14Ac peptide displacement | Potency, µM (series often up to 114 µM), hits mostly inhibitors | 360,000 compounds, 4.4% hits | AID 504333, 2011; further: nearly all actives have a fitted effect of over 60% in size
#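 Compounds, titrated to a top concentration of 110 uM, were incubated 30 min at room temperature with preformed BAZ2B/acetyl-K14 H3 peptide complex (50 nM each). Proximity signal was measured by AlphaScreen after 20 min with beads.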
# JMJD2A Tudor: qHTS Assay for Inhibitors of JMJD2A-Tudor Domain | Potency, µM (highest dose often 114 µM), usual class: inhibitors | AlphaScreen JMJD2A-Tudor / H3K4me3 peptide binding | 390,000 compounds, 4.4% hits; further: nearly all actives have a fitted effect of over 50% in size
# Hits are given with their value; i = inactive; ? = inconclusive; nt = no result given; ! = not confirmed by another sample; [ ] = remark or other dose. Unless noted, the call rests on the fitted dose curve; in most records, active means well fitted inhibition curve with a large enough effect; inconclusive means small, poorly fitted or top-dose-only effect; inactive means no such curve, though single readings can be large or run the other way.
SMILES,PI5P4Ka inh,G9a inh,HP1b chromo inh,L3MBTL1 block,BAZ2B inh,JMJD2A Tudor
c1ccc2c(c1)Nc1nccnc1S2,?,?,i,i,i,45µM
CCOC(=O)c1c(NC(=O)c2ccc(S(=O)(=O)N3CCOCC3)cc2)sc2c1CCN(C)C2,nt,50µM,i,i,?,i
CC(C)C1C(=O)Nc2ccc(S(=O)(=O)NCc3ccc(Cl)cc3)cc21 (stereo not drawn),nt,i,i,nt,i,i
CCOc1ccc(C(=O)/C=C/Nc2ccc(S(=O)(=O)Nc3onc(C)c3C)cc2)cc1,i,1.6µM,i,i,?,i
Cc1ccc(-n2ncc(C(=O)NCc3ccccc3C)c2-n2cccc2)cc1,nt,i,i,nt,i,i
COc1ccc(C(=O)N2CCCCC2CCN2CCCCC2)cc1 (stereo not drawn),nt,i,i,nt,i,i
COc1ccc(OC)c(CCNC(=O)Cn2ccc3cc(S(=O)(=O)N4CCCCC4)ccc32)c1,nt,i,i,nt,i,i
O=C(Nc1ccc(Nc2ccncc2)cc1)c1ccc(Nc2ccnc3ccc([N+](=O)[O-])cc23)cc1,?,nt,i,i,i,100µM
COc1cc(C(c2oc(CO)cc(=O)c2O)c2oc(CO)cc(=O)c2O)cc(OC)c1OC,i,11.2µM,i,i,50.1µM,?
CCOc1ccccc1NC(=O)CN1C(=O)C(=O)c2ccccc21,nt,i,i,nt,i,i
COc1ccc2c(c1)C(=O)/C(=C/C=C/c1ccccc1)CC2,i,32µM,i,i,i,i
CC(=O)Nc1ccc(CN2CCc3c([nH]c4ccccc34)C2c2ccccn2)cc1 (stereo not drawn),i,?,i,i,?,?
CC(=O)Nc1ccc(S(=O)(=O)Nc2cc(-c3cn4ccccc4n3)ccc2C)cc1,nt,i,i,nt,i,i
COc1ccc(CNCc2cc(C)c(OC)cc2C)c(OC)c1,i,nt,?,i,50µM,20µM
COc1ccc(C(=O)/C=C/c2cn(CC(O)CN3CCc4ccccc43)c3ccccc23)cc1OC (stereo not drawn),nt,?,i,nt,10µM,20µM
CCc1nnc(NC(=O)c2ccc(S(=O)(=O)N3CCCC(C)C3)cc2)s1 (stereo not drawn),i,i,i,nt,i,i
CS(=O)(=O)N1Cc2ccccc2CC1C(=O)O (stereo not drawn),i,40µM,i,i,?,i
COc1cc(/C=N/NS(=O)(=O)c2ccc(C(C)(C)C)cc2)cc([N+](=O)[O-])c1O,i,18µM,?,i,?,56µM
Nc1ncnc2c1ncn2[C@@H]1O[C@H](COP(=O)(O)OP(=O)(O)OP(=O)(O)OP(=O)(O)OC[C@@H]2O[C@H](n3cnc4c(N)ncnc43)[C@@H](O)[C@H]2O)[C@@H](O)[C@H]1O,nt,25.1µM!,nt,nt,nt,nt
COc1ccccc1NC(=O)CSc1nnnn1-c1ccccc1OC,i,70.8µM,i,i,i,i
CNC(=S)N/N=C/c1ccc(-c2ccc(C(=O)O)cc2)o1,-62,nt,?,?,?,i[11.4 µM]
COCCN1C(=O)C(=O)/C(=C(/O)c2ccc(S(=O)(=O)N3CCCCC3)cc2)C1c1ccc(O)c(OC)c1 (stereo not drawn),i,71µM,i,nt,i,89µM
O=C(CSc1ccccc1)NCc1ccc2c(c1)CCN2C(=O)c1ccc(F)cc1,nt,i,i,nt,i,i
Cc1ccc(SC/C(O)=C(\C#N)c2nc3ccccc3s2)cc1,i,?,i,i,i,i
CCCCCn1c(=N)n(CC(O)COc2ccccc2OC)c2ccccc21 (stereo not drawn),i,i,i,5µM,i,i
SMILES,PI5P4Ka inh,G9a inh,HP1b chromo inh,L3MBTL1 block,BAZ2B inh,JMJD2A Tudor
O=C(Nc1ccccc1F)C(Cc1ccccc1)n1cccc1 (stereo not drawn),nt,i,i,nt,i,i
Cc1nc(Cl)c(C(=O)NCc2ccccc2)c(C)c1Cl,i,i[12.7 µM],i,i,i,i
COc1ccc(OC)c(CN2CCC(Cc3ccccc3)CC2)c1,i,nt,?,i,56.2µM,50.1µM
O=C(NC1CCCCC1)c1ccc2c(c1)N(Cc1ccc(Cl)cc1)C(=O)c1ccccc1S2(=O)=O,nt,i,i,nt,i,i
CC(C)[C@H](NC(=O)c1ccc(F)cc1)C(=O)NC1=NCCS1,i,i,i,i,i,18µM
COc1ccc(N2CCN(C(=O)COC(=O)CNC(=O)c3ccc(Cl)cc3Cl)CC2)cc1,i,44.7µM,i,i,i,i
COc1cc(-c2noc(-c3ccc(NC4CCCC4)c([N+](=O)[O-])c3)n2)cc(OC)c1OC,nt,i,i,nt,i,i
CCOc1ccc(/C=C2\SC(=S)N(CCC(=O)N(CCO)c3ccccc3)C2=O)cc1,i,16µM,i,i,?,?
CCOc1ccc(NC(=O)c2nn(C)c3c2COc2ccccc2-3)cc1,nt,?,i,nt,i,i
O=C(CSc1nnc(C2CCCCC2)n1Cc1ccccc1)NCc1ccco1,?,?,?,i,i,28µM
O=C1CCc2cc(NS(=O)(=O)c3ccc([N+](=O)[O-])cc3)cc3c2N1CCC3,i,35µM,i,i,i,i
COc1ccc(-c2cc(-c3cccs3)c(C#N)c(SCC(=O)NCc3ccccc3)n2)cc1,i,i,i,i,i,i
